Assay outcomes from PubChem.
TDP1 block – inhibitors of human tyrosyl-DNA phosphodiesterase TDP1; Potency, µM (highest dose often 130 µM), inactives show at the top dose activity change, negative = inhibition, hits mostly inhibitors; 0.28% of 350,000 active; AID 485290; recombinant TDP1, AlphaScreen DNA substrate cleavage; Q9NUW8; note: potency is the fitted concentration of half-maximal effect; nearly all actives have a fitted effect of over 40% in size
Target sequence (Q9NUW8 whole entry, looked up): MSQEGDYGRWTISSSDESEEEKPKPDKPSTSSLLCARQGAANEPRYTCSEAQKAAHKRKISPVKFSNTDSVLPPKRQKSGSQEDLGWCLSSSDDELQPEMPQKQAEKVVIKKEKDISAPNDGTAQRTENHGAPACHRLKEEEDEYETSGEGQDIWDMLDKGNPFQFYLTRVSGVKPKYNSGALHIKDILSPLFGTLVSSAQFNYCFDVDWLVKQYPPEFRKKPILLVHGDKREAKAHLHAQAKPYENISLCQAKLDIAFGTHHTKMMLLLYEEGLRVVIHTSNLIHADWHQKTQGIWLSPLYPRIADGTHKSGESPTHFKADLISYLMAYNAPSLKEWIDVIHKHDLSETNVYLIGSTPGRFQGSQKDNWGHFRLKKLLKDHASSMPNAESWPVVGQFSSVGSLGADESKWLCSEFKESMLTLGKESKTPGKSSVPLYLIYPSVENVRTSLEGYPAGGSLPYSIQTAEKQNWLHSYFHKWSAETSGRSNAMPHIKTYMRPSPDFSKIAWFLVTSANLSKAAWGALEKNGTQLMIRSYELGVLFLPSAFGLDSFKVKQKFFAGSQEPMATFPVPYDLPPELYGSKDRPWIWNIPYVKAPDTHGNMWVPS
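Steps: enzyme plus compound, 15 min RT; add biotin/phosphotyrosine-FITC oligonucleotide (15 nM final), react 5 min; add donor/acceptor beads (10 ug/ml final), 10 min; read AlphaScreen. Tdp1 at 1 nM final.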
Six1-Eya2 inh – Six1/Eya2 interaction inhibition; Q15475+O00167; AlphaScreen GST-Six1/His-Eya2 binding, biochemical; active compounds read low; activity change, % (concentration not given with the values); AID 651725; 0.56% of 360,000 active; in the data active = activity change below about -65%; inconclusive = mostly about -30% to -63%
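AlphaScreen with GST-Six1 and His-Eya2 (5X mix: 250 nM and 500 nM), glutathione donor and nickel acceptor beads; buffer 50 mM Tris pH 8.0, 300 mM NaCl, 1 mM TCEP; 1 h at 37 C in the dark.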
IL-1B inflam inh – inflammasome signaling inhibition, IL-1 beta readout | THP-1 LPS/ATP IL-1B secretion, AlphaLISA, 16 h; active compounds read low | activity change, % at 57.5 µM | 4.7% of 360,000 active | AID 743279; in the data active = activity change below about -50%; inconclusive = mostly about -30% to -49%
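THP-1 cells pretreated 1 hr with compounds (up to 57.5 uM final), then stimulated with LPS (250 ng/mL final) plus ATP (1.25 mM final); secreted IL-1B measured by AlphaLISA after 16 hr, decreased signal indicating inhibition.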
TDP1 cell noCPT – qHTS for Inhibitors of human tyrosyl-DNA phosphodiesterase 1 (TDP1): qHTS in cells in absence of CPT; DT40 Tdp1-/- hTDP1 cells, no CPT, ATP luminescence, 48 h; Potency, µM (doses to about 46.2 µM), for the others: at the top dose activity change, negative = growth inhibition, most hits filed as inhibitors; 15% of 420,000 active; AID 686978, 2013; note: potency is the fitted concentration of half-maximal effect; nearly all actives have a fitted effect of over 55% in size
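Chicken DT40 Tdp1-/- cells complemented with human TDP1, screened without camptothecin (DMSO vehicle only), 400 cells/well. Compounds pin-transferred, cells incubated at 37 °C for at least 48 hr. Growth read as ATP-dependent luminescence (CellTiter-Glo, 30 min at RT).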
CtBP-E1A inh – blocks the CtBP interaction with E1A; AlphaScreen GST-E1A/His-CtBP binding, 1536-well; active compounds read low; activity change, % (test concentration not listed); 0.49% of 340,000 active; AID 651724; in the data active = activity change below about -65%; inconclusive = mostly about -30% to -63%
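AlphaScreen with 125 nM GST-E1A and 125 nM His-CtBP (5X stocks) in Tris pH 8.0, 300 mM NaCl, BSA, Tween 20, TCEP. Compounds preincubated 2 h at 37 deg C, then glutathione donor/nickel acceptor beads added for 1 h at 37 deg C in dark.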
TDP1 cell CPT – growth inhibition of DT40 Tdp1-/-;hTDP1 cells with camptothecin (screen for TDP1 inhibitors); chicken DT40 Tdp1-/-;hTDP1 cells + 20 nM CPT, ATP luminescence, 48 h; Potency, µM (series often up to 46.2 µM), for the others: at the top dose activity change, negative = growth inhibition, most hits filed as inhibitors; 12% of 420,000 active; note: potency is the fitted concentration of half-maximal effect; nearly all actives have a fitted effect of over 55% in size
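Chicken DT40 Tdp1-/- cells stably complemented with human TDP1 were seeded at 400 cells/well in medium containing 20 nM camptothecin, exposed to pin-transferred compounds, and grown at 37 °C for at least 48 hr. Viability was read as ATP luminescence.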
* marks the source's active call; other numbers are inactive results; [ ] = another dose, or the depositor's remark. An excerpt weighted towards active compounds, which were near 18% of everything screened. Unless noted, calls come from the whole dose curve; as a rule, active = well fitted curve in the direction sought with a large enough effect; inconclusive = small, poorly fitted or top-dose-only effect, or another doubt; inactive = no such curve, though single readings can be large; an effect the other way counts as inactive or inconclusive. % is set by controls: 0 for no effect and ±100 for the full control effect.

For O=C(Nc1cc(Cl)cc(Cl)c1)Nc1cnccn1 the results were TDP1 block 0%, Six1-Eya2 inh -1, IL-1B inflam inh 0, TDP1 cell noCPT 16µM*, CtBP-E1A inh 10 and TDP1 cell CPT inconclusive.
`Cc1cccc(NCC(=O)N/N=C\c2c[nH]c3ccccc23)c1` gave TDP1 block 1%, Six1-Eya2 inh -8, IL-1B inflam inh -27, TDP1 cell noCPT inconclusive, CtBP-E1A inh 3 and TDP1 cell CPT inconclusive.
CC1CCC(CN2C(Nc3ccccc3)=NC[C@@H]2Cc2ccccc2)CC1 (stereo partly drawn) was read as TDP1 block 1%, Six1-Eya2 inh 9, IL-1B inflam inh -23, TDP1 cell noCPT 7.3µM*, CtBP-E1A inh -6 and TDP1 cell CPT inconclusive.
Screening CC(=O)Nc1sc(C)c(C)c1C(=O)OCC(=O)N(Cc1ccccc1)C(C)C returned TDP1 block 2%, Six1-Eya2 inh 4, IL-1B inflam inh 21, TDP1 cell noCPT -28%, CtBP-E1A inh 5 and TDP1 cell CPT inconclusive.
For NC(=O)CCC(C(=O)O)N1C(=O)c2ccc(O)cc2C1=O (stereo not drawn) the results were Six1-Eya2 inh -4, IL-1B inflam inh 10, TDP1 cell noCPT -10%, CtBP-E1A inh 6 and TDP1 cell CPT 22%.
COC(=O)c1ccc(CSc2nnc(N)s2)cc1 was read as TDP1 block 3%, Six1-Eya2 inh 3, IL-1B inflam inh 25, TDP1 cell noCPT -12%, CtBP-E1A inh 8 and TDP1 cell CPT 7%.
CCCCN1C(=N)N([C@@H](C)CN2CCC[C@H]2CN2C(N)=NC[C@@H]2Cc2ccccc2)C[C@H]1[C@H](C)CC was read as TDP1 block -8%, Six1-Eya2 inh 0, IL-1B inflam inh -17, TDP1 cell noCPT inconclusive, CtBP-E1A inh 1 and TDP1 cell CPT inconclusive.
O=C(CC1C[C@H](C(=O)N2CCOCC2)[C@@]2(CCC3CCCC3)c3[nH]c4ccccc4c3CCN2C1=O)NCc1ccco1 (stereo partly drawn) was read as TDP1 block 2%, Six1-Eya2 inh 6, IL-1B inflam inh inconclusive, TDP1 cell noCPT inconclusive, CtBP-E1A inh 3 and TDP1 cell CPT 21µM*.
Screening COc1ccc2cc(CN(C)C(=O)CN3C(=O)NC4(CCCC4)C3=O)ccc2c1 returned Six1-Eya2 inh -3, IL-1B inflam inh -15, TDP1 cell noCPT 23µM*, CtBP-E1A inh -3 and TDP1 cell CPT inconclusive.
CCn1c2ccccc2c2cc(NC(=O)CNCc3ccccc3OC)ccc21 was read as TDP1 block 1%[0.0935 µM], Six1-Eya2 inh -13, IL-1B inflam inh 6, TDP1 cell noCPT 5.8µM*, CtBP-E1A inh -10 and TDP1 cell CPT 5.2µM*.
For Cc1ccc(CN2CCN(/N=C/c3ccc(Cl)c([N+](=O)[O-])c3)CC2)cc1 the results were TDP1 block 12%, Six1-Eya2 inh inconclusive, IL-1B inflam inh -74*, TDP1 cell noCPT inconclusive, CtBP-E1A inh inconclusive and TDP1 cell CPT inconclusive.
Screening O=C(Nc1n[nH]c(C2CCCCC2)n1)C1CCCCC1 returned TDP1 block 4%, Six1-Eya2 inh 0, IL-1B inflam inh -1, TDP1 cell noCPT -21%, CtBP-E1A inh 8 and TDP1 cell CPT -13%.
For CC1=C(C2=C(C)C(C(C)C)C3=C(C(=O)C(O)C3O)C2O)C(O)C2=C(C(O)C(O)C2=O)C1C(C)C (stereo not drawn) the results were TDP1 block 10%[56.1 µM], TDP1 cell noCPT -22% and TDP1 cell CPT -9%.
`CSc1ccc(C(=O)C2CCCN(Cc3cccc4nccnc34)C2)cc1` (stereo not drawn) gave Six1-Eya2 inh -4, IL-1B inflam inh -20, TDP1 cell noCPT inconclusive, CtBP-E1A inh 0 and TDP1 cell CPT 15µM*.
For COc1ccc(-n2c(=O)c3c(c4cc(OC)ccc4n3C)n(CC(=O)NCC3CCCO3)c2=O)cc1 (stereo not drawn) the results were TDP1 block 6%, TDP1 cell noCPT inconclusive and TDP1 cell CPT -5%.
For CCCN(CC(=O)Nc1ccccc1C)C(=O)CCN1C(=O)c2cccc([N+](=O)[O-])c2C1=O the results were TDP1 block 0%, Six1-Eya2 inh 8, IL-1B inflam inh -51*, TDP1 cell noCPT -19%, CtBP-E1A inh -17 and TDP1 cell CPT 6%.
Screening COC(=O)N/N=C/c1cn(Cc2ccccc2F)c2ccccc12 returned TDP1 block 3%, Six1-Eya2 inh -14, IL-1B inflam inh -75*, TDP1 cell noCPT inconclusive, CtBP-E1A inh 0 and TDP1 cell CPT -3%.
For CC(C)C(NC(=O)Cc1ccccc1[N+](=O)[O-])C(C)C the results were TDP1 block 5%, Six1-Eya2 inh -1, IL-1B inflam inh 27, TDP1 cell noCPT -8%, CtBP-E1A inh -4 and TDP1 cell CPT -7%.
`Cc1ccc(C(=O)CCC(=O)Nc2ncccc2O)cc1` gave TDP1 block -5%, Six1-Eya2 inh -8, IL-1B inflam inh -11, TDP1 cell noCPT 3%, CtBP-E1A inh -21 and TDP1 cell CPT 11%.
Cc1ccc(NC(=O)CN2CCN(CCN=CC3=C(O)CC(c4ccc(C)cc4)CC3=O)CC2)cc1 (stereo not drawn) was read as TDP1 block 0%, Six1-Eya2 inh -17, IL-1B inflam inh -19, TDP1 cell noCPT -13%, CtBP-E1A inh -8 and TDP1 cell CPT -2%.
`Cc1ccc(C)n1-c1c(C(=O)NCCCN2CCN(c3ccc(F)cc3)CC2)sc2ncccc12` gave TDP1 block 8%, TDP1 cell noCPT inconclusive and TDP1 cell CPT 21µM*.
For Cc1cccc(N2CCN(C(=O)COc3ccc4c(C)cc(=O)oc4c3C)CC2)c1C the results were TDP1 block 4%, Six1-Eya2 inh -12, IL-1B inflam inh inconclusive, TDP1 cell noCPT 15µM*, CtBP-E1A inh -5 and TDP1 cell CPT 13µM*.
`Cc1cccc(NC(=S)N(CCc2nc3cc(C)c(C)cc3[nH]2)Cc2cccnc2)c1` gave TDP1 block 4%, Six1-Eya2 inh 4, IL-1B inflam inh 3, TDP1 cell noCPT -16%, CtBP-E1A inh 9 and TDP1 cell CPT 0%.
COc1ccc2nc(SCC(N)=O)cc(C)c2c1 was read as TDP1 block 7%, Six1-Eya2 inh -1, IL-1B inflam inh -6, TDP1 cell noCPT -2%, CtBP-E1A inh -1 and TDP1 cell CPT 1%.
For CCCn1c2ccccc2c2cnn(CC(=O)N(CCCOC(C)C)Cc3ccco3)c(=O)c21 the results were TDP1 block 2%, TDP1 cell noCPT 16µM* and TDP1 cell CPT 16µM*.
